A short description of assay [1]: Cellular Toxicity (caspase-3) Renal Proximal Tubule (AID 667).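 For caspase-3 activation: 0% = DMSO basal and 100% = 10 µM staurosporine.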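 Note: cells exposed to compound for 16 hours at 37 °C before detection.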 Note: potency is the fitted concentration of half-maximal effect. The conditions noted are these: Potency: caspase-3 activation. The method in brief: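 Freshly isolated primary rat kidney proximal tubule cells, 1000/well, treated 16 hr at 37 °C, then Caspase-Glo 3/7 luminescence after 1 hr. Normalized to DMSO and 10 uM staurosporine; AC50 from Hill fit.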
Assay [2] has as its target Cytochrome P450 3A4 (Homo sapiens) (UniProt P08684). Put plainly: qHTS Assay for Activators of Cytochrome P450 3A4 (AID 885). Note: nearly all actives have a fitted effect of over 65% in size. The essentials: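 Human CYP3A4 dealkylates Luciferin-PPXE to luciferin, which luciferase detection converts to light. Substrate was at its KM (25uM), buffer 200mM KPO4, reaction 60 min at RT.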
On the technique in general: In qHTS, concentration-response curves come from the screen itself.

Assay [3] concerns the target Cytochrome P450 2D6 (Homo sapiens) (UniProt P10635). Put plainly: qHTS Assay for Inhibitors and Substrates of Cytochrome P450 2D6 (AID 891). Note: potency is the fitted concentration of half-maximal effect; nearly all actives have a fitted effect of over 60% in size. The method in brief:
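Luminescent read-out of luciferin formed by 5 nM human CYP2D6 demethylating 30 uM Luciferin-ME EGE (Km level) over 60 min at room temperature after NADPH regeneration addition. Data normalized to full inhibition by 1.43 uM quinidine.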

Assay [4] is described as follows: Confirmation and Secondary Assay for Modulators of Hemoglobin Beta Chain Splicing at IVS2 654 locus (AID 910). Note: % of control where 0% means no effect. The essentials: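 HeLa cells stably carrying EGFP interrupted by mutant beta-globin IVS2-654 intron (CMV-driven) were treated with compound for 2 days at 37C; corrected splicing was scored as total peak GFP intensity per well (488 nm excitation, 500-520 nm emission).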

Assay [5] can be described thus: Cell Viability - LYMP2-001 (AID 921).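 Note: cells exposed to compound for 24 h at 37 °C; nearly all actives have a fitted effect of over 70% in size.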 Note: potency is the fitted concentration of half-maximal effect. The essentials: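 Human lymphoblastoid LYMP2-001 cells, 2500 per well, in complete medium, treated 24 h at 37 C. Viability from cellular ATP by CellTiter-Glo luminescence; AC50 from Hill-equation fits of qHTS concentration-response.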
A short description of assay [6]: Confirmation and Secondary Assay for Modulators of Hemoglobin Beta Chain Splicing at IVS2 705 locus (AID 930).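 Note: HeLa cells stably expressing the EGFP-705 splicing reporter; GFP fluorescence per well restored by corrected splicing of the IVS2-705 intron in EGFP; series mostly up to about 46 µM; % of control where 0% means no effect.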 The essentials:
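HeLa cells stably carrying EGFP interrupted by mutant beta-globin intron 2 (IVS2-705) treated 2 days at 37C with compound; 500 nM antisense PNA as control. Correct splicing read as total peak GFP intensity per well by laser-scanning cytometry.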

The nature of assay [7]: Cell Viability - LYMP1-002 - Assay at 16 hr (AID 948). Note: potency is the fitted concentration of half-maximal effect. The essentials: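 LYMP1-002 human lymphoblastoid cells, 2500/well, were treated with compounds for 16 hr at 37 C in complete medium. Viability was read as intracellular ATP by CellTiter-Glo luminescence, and AC50 was derived from a Hill fit to concentration-response data.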
The nature of assay [8]: MultiTox-Fluor Cytotoxicity Assay - LYMP1-003 - Dead Cells (AID 961).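 Note: 0% = DMSO and 100% = tetraoctylammonium bromide; nearly all actives have a fitted effect of over 70% in size.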 The essentials: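 LYMP1-003 human lymphoblastoid cells (2500/well) exposed to compound 16 h at 37 C in complete medium; dead-cell protease read with bis-AAF-R110 fluorescence (Ex/Em 485/520) after 60 min at room temperature. Normalized to DMSO and 15 uM tetraoctylammonium bromide; AC50 from Hill fit.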

Assay [9] is described as follows: MultiTox-Fluor Cytotoxicity Assay - LYMP1-001 - Live Cells (AID 947). Note: potency is the fitted concentration of half-maximal effect.
The nature of assay [10]: MultiTox-Fluor Cytotoxicity Assay - LYMP1-002 - Dead Cells (AID 960). Note: nearly all actives have a fitted effect of over 60% in size. Note: potency is the fitted concentration of half-maximal effect. The method in brief:
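Readout: fluorescence at 485/520 from cell-impermeant bis-AAF-R110 cleaved by proteases leaking from damaged cells. LYMP1-002 lymphoblastoid line, 16 hr compound treatment at 37 C, concentration-response in qHTS format; Hill-equation AC50 values.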

Assay [11] addresses Cytochrome P450 2C9 (Homo sapiens) (UniProt P11712). Description: qHTS Assay for Inhibitors and Substrates of Cytochrome P450 2C9 (AID 883). Note: % is set by controls: 0 for no effect and ±100 for the full control effect; nearly all actives have a fitted effect of over 60% in size. The method in brief:
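CYP2C9 deoxyluciferin hydroxylation, 37C, 60 min with NADPH regeneration; 10nM enzyme, 100uM Luciferin-H (KM). Glo detection reagent stopped reaction; luminescence normalized to sulphaphenazole (57uM) full inhibition.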

Assay [12] addresses Guanine nucleotide-binding protein G(i) subunit alpha-1 (Homo sapiens) (UniProt P63096). Put plainly: qHTS Assay for Inhibitors of RGS12 GoLoco Motif Activity (Green Fluorophore) (AID 879).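 Note: 0% = labeled peptide with Gαi1 and full inhibition = labeled peptide alone without protein; negative values mean loss of peptide binding seen as reduced polarization.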 The essentials: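 A drop in FITC polarization marked displacement of the FITC-tagged RGS12 GoLoco peptide (10 nM) from Gαi1 (50 nM). Compounds were incubated 10 min at room temperature in Tris pH 7.5 buffer containing 150 mM NaCl, 0.1 mM GDP and 0.05% NP40; unlabeled peptide titration served as control.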

Assay [13] addresses Pyruvate kinase (Leishmania mexicana) (UniProt Q27686). Description: qHTS Validation Assay for Inhibitors of Leishmania Mexicana Pyruvate Kinase (AID 945).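 Note: 0% = DMSO only neutral control wells.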 The method in brief: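 Eight-point qHTS titrations in triplicate, data normalized to DMSO neutral control. Reaction: 0.2 nM LmPYK E451W mutant, 0.5 mM PEP, 0.1 mM ADP, 7 mM MgCl2, pH 7.2, one hour at room temperature; luminescent ATP detection.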

Assay [14] addresses Pyruvate kinase PKM (Homo sapiens) (UniProt P14618). Description: qHTS Assay for Activators of Human Muscle Pyruvate Kinase (AID 954; active = well fitted curve in the direction sought with a large enough effect, not every such curve was filed as active;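 note: 0% = uninhibited enzyme and -100% = no enzyme or full thiadiazolimine inhibition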). The method in brief:
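Compound pinned into substrate mix (0.5 mM PEP, 0.1 mM ADP), then 0.1 nM PKM2 added; 1 h, RT. Stop/detection luciferase reagent added, luminescence read. Normalized to no-inhibition and no-enzyme or reference-inhibitor controls.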

The target in assay [15] is Cytochrome P450 2C19 (Homo sapiens) (UniProt P33261). Description: qHTS Assay for Inhibitors and Substrates of Cytochrome P450 2C19 (AID 899). Note: % is set by controls: 0 for no effect and ±100 for the full control effect; nearly all actives have a fitted effect of over 60% in size. The essentials: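 In 50mM KPO4, the reaction held 5nM enzyme and KM-level (10uM) Luciferin-H EGE; it ran 60 min at 37C after NADPH regeneration and a 10 min compound preincubation. Luminescence values were scaled to 57uM ketoconazole as complete inhibition.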
Chain of Cytochrome P450 2C19 (Homo sapiens) (P33261 whole entry, looked up): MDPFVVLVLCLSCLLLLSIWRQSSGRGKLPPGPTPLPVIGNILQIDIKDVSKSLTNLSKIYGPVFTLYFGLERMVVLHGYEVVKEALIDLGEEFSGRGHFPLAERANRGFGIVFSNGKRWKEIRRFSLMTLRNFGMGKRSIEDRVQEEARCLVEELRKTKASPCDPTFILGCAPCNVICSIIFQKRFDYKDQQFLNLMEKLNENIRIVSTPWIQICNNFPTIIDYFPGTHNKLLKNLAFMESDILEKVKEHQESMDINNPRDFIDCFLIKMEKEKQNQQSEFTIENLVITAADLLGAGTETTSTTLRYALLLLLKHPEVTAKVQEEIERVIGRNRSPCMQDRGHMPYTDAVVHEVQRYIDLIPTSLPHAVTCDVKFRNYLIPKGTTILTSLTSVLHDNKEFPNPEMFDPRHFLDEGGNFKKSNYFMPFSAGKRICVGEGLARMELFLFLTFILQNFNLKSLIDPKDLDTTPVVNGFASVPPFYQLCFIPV

Assay [16] can be described thus: qHTS Assay for Identification of Small Molecule Agonists for Hypoxia Response Element Signaling Pathway (AID 914; active = well fitted activation curve with a large enough effect in the signal ratio, with a control signal flat, not every such curve was filed as active; the % refers to the signal ratio; note: % of control where 0% means no effect). The conditions noted are these: ME-180 (cervical carcinoma) HRE-bla reporter, beta-lactamase ratio, CoCl2, 17 h; active compounds read high. The essentials: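 HRE-bla ME-180 cells with beta-lactamase reporter under hypoxia response element, compounds with EC50 CoCl2 for 17 hours at 37 C. CCF4 substrate, 460nm/530nm emission ratio gave %Activity; AC50 from titration series.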

Molecules are shown by their SMILES. Values joined by “and” are separate entries in the source; they are usually repeats but may differ in a detail not shown here. Identical values can stand only once. Unmarked numbers belong to inactive results. Inconclusive results are not listed. Active and inactive are the calls of the source. Unless noted, calls come from the whole dose curve; as a rule, active = well fitted curve in the direction sought with a large enough effect; inconclusive = small, poorly fitted or top-dose-only effect, or another doubt; inactive = no such curve, though single readings can be large; an effect the other way counts as inactive or inconclusive.

The values below come from PubChem BioAssay (NCATS).

Chain of Cytochrome P450 3A4 (Homo sapiens) (P08684 whole entry, looked up): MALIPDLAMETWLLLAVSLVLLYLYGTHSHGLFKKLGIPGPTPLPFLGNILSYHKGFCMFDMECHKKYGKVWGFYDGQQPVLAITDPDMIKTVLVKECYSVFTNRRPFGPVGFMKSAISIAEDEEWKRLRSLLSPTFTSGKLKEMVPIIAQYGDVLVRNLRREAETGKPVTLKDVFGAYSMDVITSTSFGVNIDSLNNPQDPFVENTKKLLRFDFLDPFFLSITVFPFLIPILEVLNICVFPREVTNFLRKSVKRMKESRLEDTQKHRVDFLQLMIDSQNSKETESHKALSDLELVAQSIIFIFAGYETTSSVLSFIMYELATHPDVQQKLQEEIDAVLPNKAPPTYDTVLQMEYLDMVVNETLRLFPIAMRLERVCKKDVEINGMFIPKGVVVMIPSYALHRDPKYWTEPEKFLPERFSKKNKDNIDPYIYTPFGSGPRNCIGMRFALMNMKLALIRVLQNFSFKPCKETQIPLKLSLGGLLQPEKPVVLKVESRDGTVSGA
Chain of Cytochrome P450 2C9 (Homo sapiens) (P11712 whole entry, looked up): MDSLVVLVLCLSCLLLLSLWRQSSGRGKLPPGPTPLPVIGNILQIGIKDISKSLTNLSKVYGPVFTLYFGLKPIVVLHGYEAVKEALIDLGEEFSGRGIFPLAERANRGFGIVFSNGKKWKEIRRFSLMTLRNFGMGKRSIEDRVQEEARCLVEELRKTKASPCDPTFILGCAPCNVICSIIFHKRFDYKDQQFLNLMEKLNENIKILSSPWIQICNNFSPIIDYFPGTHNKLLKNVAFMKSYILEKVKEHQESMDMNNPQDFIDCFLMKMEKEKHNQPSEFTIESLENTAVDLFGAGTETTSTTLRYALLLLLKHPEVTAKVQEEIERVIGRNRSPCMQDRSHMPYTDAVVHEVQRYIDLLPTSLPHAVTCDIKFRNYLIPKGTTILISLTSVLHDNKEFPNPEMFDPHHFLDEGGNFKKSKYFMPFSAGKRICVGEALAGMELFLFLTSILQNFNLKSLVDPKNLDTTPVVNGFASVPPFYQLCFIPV
Chain of Pyruvate kinase PKM (Homo sapiens) (P14618 whole entry, looked up): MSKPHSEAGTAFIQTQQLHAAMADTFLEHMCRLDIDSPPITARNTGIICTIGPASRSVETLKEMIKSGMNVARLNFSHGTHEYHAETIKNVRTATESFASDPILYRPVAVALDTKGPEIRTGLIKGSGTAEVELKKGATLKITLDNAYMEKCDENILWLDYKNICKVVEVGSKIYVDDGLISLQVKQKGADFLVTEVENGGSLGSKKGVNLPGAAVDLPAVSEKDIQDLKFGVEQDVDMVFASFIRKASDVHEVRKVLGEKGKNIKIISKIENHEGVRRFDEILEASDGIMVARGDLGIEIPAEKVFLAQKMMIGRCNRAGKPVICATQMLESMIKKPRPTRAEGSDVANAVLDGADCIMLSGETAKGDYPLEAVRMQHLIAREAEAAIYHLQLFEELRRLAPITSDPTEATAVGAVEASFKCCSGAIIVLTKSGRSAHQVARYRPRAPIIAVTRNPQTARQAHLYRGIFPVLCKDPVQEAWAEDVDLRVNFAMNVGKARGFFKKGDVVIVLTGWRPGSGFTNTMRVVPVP
Chain of Guanine nucleotide-binding protein G(i) subunit alpha-1 (Homo sapiens) (P63096 whole entry, looked up): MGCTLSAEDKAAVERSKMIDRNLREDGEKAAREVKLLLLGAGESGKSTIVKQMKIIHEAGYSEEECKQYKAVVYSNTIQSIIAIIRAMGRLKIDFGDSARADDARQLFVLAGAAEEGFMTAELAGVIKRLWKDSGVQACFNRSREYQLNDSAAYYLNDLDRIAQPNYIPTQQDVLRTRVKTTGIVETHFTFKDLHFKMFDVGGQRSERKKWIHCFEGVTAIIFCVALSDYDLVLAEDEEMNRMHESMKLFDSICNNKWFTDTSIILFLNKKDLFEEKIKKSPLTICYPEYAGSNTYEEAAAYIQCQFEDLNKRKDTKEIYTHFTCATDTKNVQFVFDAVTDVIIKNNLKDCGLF
Chain of Pyruvate kinase (Leishmania mexicana) (Q27686 2-499 E452W): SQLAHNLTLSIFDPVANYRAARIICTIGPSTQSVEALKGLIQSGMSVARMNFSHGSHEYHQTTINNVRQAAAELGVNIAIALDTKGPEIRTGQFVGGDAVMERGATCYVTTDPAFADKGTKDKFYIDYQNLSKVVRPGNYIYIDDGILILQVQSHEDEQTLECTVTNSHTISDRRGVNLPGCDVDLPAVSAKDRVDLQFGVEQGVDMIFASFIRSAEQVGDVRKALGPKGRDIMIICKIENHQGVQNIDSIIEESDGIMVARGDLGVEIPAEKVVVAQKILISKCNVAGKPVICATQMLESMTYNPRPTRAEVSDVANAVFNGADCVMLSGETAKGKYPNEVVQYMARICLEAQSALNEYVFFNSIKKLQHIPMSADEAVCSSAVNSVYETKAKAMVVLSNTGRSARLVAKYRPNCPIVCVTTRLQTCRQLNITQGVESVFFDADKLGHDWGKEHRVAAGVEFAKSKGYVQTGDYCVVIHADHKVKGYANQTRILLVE
Chain of Cytochrome P450 2D6 (Homo sapiens) (P10635 whole entry, looked up): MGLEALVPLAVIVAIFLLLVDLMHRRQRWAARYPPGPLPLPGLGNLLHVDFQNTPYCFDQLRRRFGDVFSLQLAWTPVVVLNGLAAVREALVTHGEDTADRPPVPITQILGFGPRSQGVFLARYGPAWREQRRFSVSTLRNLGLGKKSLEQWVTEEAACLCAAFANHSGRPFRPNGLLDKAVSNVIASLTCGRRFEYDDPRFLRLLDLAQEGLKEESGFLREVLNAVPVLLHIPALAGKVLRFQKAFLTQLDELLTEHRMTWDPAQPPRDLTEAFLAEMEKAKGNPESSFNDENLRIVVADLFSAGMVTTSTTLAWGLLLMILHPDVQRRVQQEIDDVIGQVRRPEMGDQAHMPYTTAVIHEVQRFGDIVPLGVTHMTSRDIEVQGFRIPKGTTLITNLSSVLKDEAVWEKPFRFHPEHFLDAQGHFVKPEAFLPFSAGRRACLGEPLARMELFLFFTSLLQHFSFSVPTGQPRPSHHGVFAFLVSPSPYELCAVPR

`COc1ccc2cc3[n+](cc2c1OC)CCc1cc2c(cc1-3)OCO2`: the Potency entry in assay [1], in assay [4], in assay [6] and in assay [7] was “inactive” throughout. Further, the call in assay [2] and in [8] was inactive. The Potency in assay [3] is 2.51 µM (active); in assay [5], 39.8 µM (active).
Regarding `Cc1nnc(NS(=O)(=O)c2ccc(N)cc2)s1`, the Potency result in [1], in assay [4], in assay [5], in assay [6], in assay [9] and in assay [7] was “inactive” each time. Besides, the Potency entry in [10] is “inactive”. Moreover, the call in [8] was inactive.
`C1CCC(C(CC2CCCCN2)C2CCCCC2)CC1` (stereo not given): in assay [2], the compound was called inactive. Also, the Potency entry in assay [4] and in assay [6] was “inactive” throughout.
As to `COC(=O)Nc1nc2ccc(C(=O)c3ccccc3)cc2[nH]1`, the call in assay [11] was inactive. Moreover, the Potency entry in assay [4] and in assay [6] was “inactive” each time.
For the compound `O=C(O)c1cc(=O)[nH]c(=O)[nH]1`, the Potency entry in [1], in [5], in [9], in assay [7] and in [10] was “inactive” throughout. In addition, in assay [8], the compound was called inactive.
Consider `Cc1cccc(Nc2ccncc2S(=O)(=O)NC(=O)NC(C)C)c1`, for which the result in assay [2] was inactive. Besides, the Potency entry in assay [4] and in assay [6] was “inactive” each time.
With `CC(C)(C)NC(=O)[C@H]1CC[C@H]2[C@@H]3CC[C@H]4NC(=O)C=C[C@]4(C)[C@H]3CC[C@]12C`, the call in assay [12], in assay [13] and in assay [14] was inactive.
For `CCCCS(=N)(=O)CCC(N)C(=O)O` (stereo not given), in [2], the call was inactive. The Potency result in assay [4] and in [6] was “inactive” each time.
For the compound `CCn1cc(C(=O)O)c(=O)c2cc(F)c(N3CCNCC3)nc21`, in assay [11], the result was inactive. The Potency entry in [4] and in assay [6] was “inactive” throughout.
`COc1cc([C@@H]2c3cc4c(cc3[C@H](O)[C@H]3COC(=O)[C@H]23)OCO4)cc(OC)c1OC`: in assay [2], the result was inactive.
Turning to `NC(N)=NC(N)=NCCc1ccccc1`, the Potency result in [1], in assay [5], in [9], in assay [7] and in assay [10] was “inactive” in each case. Also, in assay [8], the compound was classed as inactive.
Take `Cc1ncc([N+](=O)[O-])n1CCO`: the Potency result in [1], in [4], in assay [5], in assay [6], in assay [9] and in [7] was “inactive” each time. For the same compound, in assay [10], the Potency entry was “inactive”. The call in assay [8] was inactive.
Consider `CCCOc1ccc(C(=O)OCCN(CC)CC)cc1N`, for which the Potency result in assay [15] is “inactive”.
`Cc1noc(NS(=O)(=O)c2ccc(N)cc2)c1C`: the Potency entry in assay [1], in assay [4], in assay [5], in assay [6], in [9] and in assay [7] was “inactive” throughout. Besides, in assay [10], the Potency result is “inactive”. The outcome in [11] and in assay [8] was inactive. For the same compound, in assay [16], the activation was -20.7% and -0.198%.
Turning to `Cc1cccc(N(C)C(=S)Oc2ccc3ccccc3c2)c1`, the result in assay [2] was inactive. Moreover, the Potency result in [4] and in assay [6] was “inactive” in each case.
As for `CCc1cc(C(N)=S)ccn1`, the Potency entry in assay [1], in [4], in assay [5], in assay [6], in assay [9] and in assay [7] was “inactive” throughout. For the same compound, the Potency result in assay [10] was “inactive”. The result in assay [8] was inactive.
On to `CN(C)c1ccc(C(=C2C=CC(=[N+](C)C)C=C2)c2ccc(N(C)C)cc2)cc1`, for which the Potency in assay [1] was 31.6 µM (active); in assay [5], 1.26 µM (active); in assay [9], 25.1 µM (active); in assay [7] it was 6.31 µM (active); in [10], 3.98 µM (active). In addition, in assay [2], the compound was called inactive. Also, the Potency result in [4] and in [6] was “inactive” each time.
